Measured values taken from PubChem BioAssay AID1159580 (chemical genetic matrix, 2015).
The campaign covered roughly 5,500 compounds. About 2,000 (36%) were called active. Another 18% or so got no clear call; they are omitted. Cut-off read from the data, not from the text of the source: active = normalized growth mostly below about 0.91 (no sharp cut-off); inconclusive = no clear call, values can overlap the other calls; inactive = mostly above about 0.92. The list shows a part of the results.

Experiment: chemical genetic growth profiling, strain panel (AID 1159580);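 note: tested at 20 µM; growth read once vehicle control cultures reached saturation at 30 °C; 1 = growth at the plate median or of vehicle wells; lower values mean less growth of the strain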
Conditions: growth OD
[1] = S. cerevisiae deletion strains, locus YAL013W, strain DEP1, active compounds read low
[2] = S. cerevisiae deletion strains, locus YDR150W, strain NUM1, active compounds read low
[3] = S. cerevisiae deletion strains, locus YGR078C, strain PAC10, active compounds read low
[4] = S. cerevisiae deletion strains, locus YJR075W, strain HOC1, active compounds read low
[5] = S. cerevisiae deletion strains, locus YNL153C, strain GIM3, active compounds read low
[6] = S. cerevisiae deletion strains, locus YPL055C, strain LGE1, active compounds read low
[7] = S. cerevisiae deletion strains, locus YPL241C, strain CIN2, active compounds read low
[8] = S. cerevisiae deletion strains, locus YBR229C, strain ROT2, active compounds read low
[9] = S. cerevisiae deletion strains, locus YCL061C, strain MRC1, active compounds read low
[10] = S. cerevisiae deletion strains, locus YDL101C, strain DUN1, active compounds read low
[11] = S. cerevisiae deletion strains, locus YDL134C, strain PPH21, active compounds read low
[12] = S. cerevisiae deletion strains, locus YEL061C, strain CIN8, active compounds read low
[13] = S. cerevisiae deletion strains, locus YGR229C, strain SMI1, active compounds read low
[14] = S. cerevisiae deletion strains, locus YHR030C, strain SLT2, active compounds read low
[15] = S. cerevisiae deletion strains, locus YHR087W, strain rtc3, active compounds read low
[16] = S. cerevisiae deletion strains, locus YJR043C, strain POL32, active compounds read low
[17] = S. cerevisiae deletion strains, locus YKL190W, strain CNB1, active compounds read low
[18] = S. cerevisiae deletion strains, locus YLR039C, strain RIC1, active compounds read low
[19] = S. cerevisiae deletion strains, locus YLR058C, strain SHM2 (second series), active compounds read low
[20] = S. cerevisiae deletion strains, locus YLR085C, strain ARP6, active compounds read low
[21] = S. cerevisiae deletion strains, locus YLR262C, strain YPT6, active compounds read low
[22] = S. cerevisiae deletion strains, locus YML094W, strain GIM5, active compounds read low
[23] = S. cerevisiae deletion strains, locus YMR219W, strain ESC1, active compounds read low
[24] = S. cerevisiae deletion strains, locus YMR263W, strain SAP30, active compounds read low
[25] = S. cerevisiae deletion strains, locus YNL298W, strain CLA4 (second series), active compounds read low
[26] = S. cerevisiae deletion strains, locus YNL322C, strain KRE1, active compounds read low
[27] = S. cerevisiae deletion strains, locus YNR030W, strain Alg12, active compounds read low
[28] = S. cerevisiae deletion strains, locus YOL006C, strain TOP1, active compounds read low
[29] = S. cerevisiae deletion strains, locus YPR135W, strain CTF4, active compounds read low

Measured: normalized growth

CCCN(CCC)C1CCc2cccc(O)c2C1 (configuration not stated)
inactive: [1] 1 | S. cerevisiae deletion strains, locus YAL040C, strain CLN3, active compounds read low 0.984 | S. cerevisiae deletion strains, locus YCL061C, strain MRC1 (second series), active compounds read low 1 | [2] 0.998 | S. cerevisiae deletion strains, locus YDR363W, strain ESC2, active compounds read low 1.01 | S. cerevisiae deletion strains, locus YER002W, strain NOP16, active compounds read low 1 | [3] 1.01 | [4] 0.995 | S. cerevisiae deletion strains, locus YNL128W, strain TEP1, active compounds read low 1 | [5] 1.1 | S. cerevisiae deletion strains, locus YNL175C, strain NOP13, active compounds read low 1.01 | S. cerevisiae deletion strains, locus YNL197C, strain WHI3, active compounds read low 1.01 | S. cerevisiae deletion strains, locus YNL224C, strain SQS1, active compounds read low 1.02 | S. cerevisiae deletion strains, locus YOR083W, strain WHI5 (second series), active compounds read low 1.01 | [6] 1 | [7] 1

COC(=O)c1c(-c2c(Cl)cccc2Cl)noc1NC(=O)NN1CCCCC1
inactive: [1] 1.02 | [8] 1.02 | [9] 1.01 | [10] 1.01 | [11] 0.993 | [2] 0.993 | [12] 1 | [3] 1.03 | [13] 1 | [14] 0.973 | [15] 1.03 | S. cerevisiae deletion strains, locus YJL187C, strain SWE1, active compounds read low 1.01 | [16] 1.01 | [4] 1.02 | [17] 1 | [18] 0.963 | [19] 1.01 | [20] 0.992 | [21] 0.977 | [22] 1.04 | [23] 1.01 | [24] 1 | S. cerevisiae deletion strains, locus YMR307W, strain GAS1, active compounds read low 1 | [5] 1.01 | [25] 1 | [26] 1.01 | [27] 0.987 | [28] 1.05 | [6] 1.01 | [7] 0.911 | [29] 0.969 | S. cerevisiae strains, strain wild type, active compounds read low 0.999

Cc1onc(-c2ccccc2)c1NC(=O)Nc1c(Cl)cccc1Cl
active: [18] 0.668 | [21] 0.572
inactive: [1] 0.995 | [8] 0.983 | [9] 0.963 | [10] 0.988 | [11] 0.996 | [2] 0.973 | [12] 0.991 | [3] 1 | [13] 0.996 | [14] 0.811 | [15] 0.975 | [16] 0.969 | [4] 0.975 | [17] 1 | [19] 0.988 | [20] 0.946 | [22] 0.949 | [23] 0.991 | [24] 0.999 | [5] 1.01 | [25] 0.974 | [26] 0.976 | [27] 0.983 | [28] 0.803 | [6] 0.997 | [7] 0.941 | [29] 0.933
